Measured values reported in PubChem BioAssay AID1159580 (chemical genetic matrix, 2015).
Where “and” joins values, the source holds several entries; their conditions need not be identical. Equal entries are not always repeated. The campaign covered roughly 5,500 compounds. About 2,000 (36%) were called active. Roughly 18% stayed inconclusive and do not appear here. Cut-off read from the data, not from the text of the source: active = normalized growth mostly below about 0.91 (no sharp cut-off); inconclusive = no clear call, values can overlap the other calls; inactive = mostly above about 0.92. The list shows a part of the results.

Experiment: chemical genetic growth profiling, strain panel (AID 1159580);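 note: tested at 20 µM; growth read once vehicle control cultures reached saturation at 30 °C; 1 = growth at the plate median or of vehicle wells; lower values mean less growth of the strain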
Conditions: S. cerevisiae deletion strains, growth OD

Measured: normalized growth

COc1ccc2cc(CCC(C)=O)ccc2c1
active: locus YDL192W, strain arf1, hits give low values 0.91 | locus YDR502C, strain sam2, hits give low values 0.908 | locus YER155C, strain BEM2 (second series), hits give low values 0.843 | locus YGL078C, strain dbp3, hits give low values 0.921 | locus YGR135W, strain pre9, hits give low values 0.881 | locus YGR252W, strain gcn5, hits give low values 0.763
inactive: locus YAL013W, strain DEP1, hits give low values 0.952 | locus YAL021C, strain ccr4, hits give low values 0.986 | locus YAL026C, strain drs2, hits give low values 0.996 | locus YAL030W, strain snc1, hits give low values 0.992 | locus YBL061C, strain skt5, hits give low values 0.981 | locus YBR009C, strain hhf1, hits give low values 0.989 | locus YBR021W, strain FUR4, hits give low values 0.947 | locus YBR023C, strain chs3, hits give low values 0.977 | locus YBR171W, strain sec66, hits give low values 0.985 | locus YBR229C, strain ROT2, hits give low values 0.919 | locus YBR231C, strain swc5, hits give low values 0.996 | locus YBR279W, strain paf1, hits give low values 0.993 | locus YCL011C, strain gbp2, hits give low values 0.983 | locus YCL016C, strain dcc1, hits give low values 0.997 | locus YCL029C, strain bik1, hits give low values 0.939 | locus YCL061C, strain MRC1, hits give low values 1 | locus YCL069W, strain vba3, hits give low values 0.993 | locus YCR088W, strain abp1, hits give low values 0.989 | locus YDL005C, strain med2, hits give low values 1.02 | locus YDL035C, strain GPR1, hits give low values 0.93 | locus YDL040C, strain nat1, hits give low values 0.997 | locus YDL074C, strain BRE1, hits give low values 0.935 | locus YDL101C, strain DUN1, hits give low values 0.955 | locus YDL134C, strain PPH21, hits give low values 0.967 | locus YDL185W, strain tfp1, hits give low values 0.945 | locus YDR001C, strain nth1, hits give low values 0.994 | locus YDR069C, strain doa4, hits give low values 1.01 | locus YDR101C, strain arx1, hits give low values 0.931 | locus YDR137W, strain rgp1, hits give low values 1.1 | locus YDR150W, strain NUM1, hits give low values 0.939 | locus YDR159W, strain sac3, hits give low values 1.03 | locus YDR162C, strain NBP2, hits give low values 0.943 | locus YDR195W, strain ref2 1.08 | locus YDR297W, strain sur2, hits give low values 0.99 | locus YDR318W, strain mcm21, hits give low values 0.93 | locus YDR334W, strain swr1, hits give low values 1.01 | locus YDR335W, strain msn5, hits give low values 0.999 | locus YDR388W, hits give low values 0.942 | locus YDR392W, strain spt3, hits give low values 0.967 | locus YEL003W, strain gim4, hits give low values 0.991 | locus YEL037C, strain rad23, hits give low values 0.991 | locus YEL061C, strain CIN8 (second series), hits give low values 1 | locus YEL061C, strain CIN8, hits give low values 0.946 | locus YER015W, strain faa2, hits give low values 1 | locus YER016W, strain bim1, hits give low values 0.99 | locus YER110C, hits give low values 0.901 | locus YER111C, strain swi4, hits give low values 1 | locus YER155C, strain BEM2, hits give low values 0.965 | locus YER167W, strain BCK2, hits give low values 0.92 | locus YFR010W, strain ubp6, hits give low values 1.01 | locus YGL086W, strain mad1, hits give low values 0.942 | locus YGL167C, strain pmr1, hits give low values 0.99 | locus YGL173C, strain kem1, hits give low values 0.987 | locus YGL227W, strain vid30, hits give low values 0.999 | locus YGL240W, strain doc1, hits give low values 0.929 | locus YGL248W, strain PDE1, hits give low values 0.959 | locus YGL253W, strain hxk2, hits give low values 0.992 | locus YGR078C, strain PAC10, hits give low values 0.938 | locus YGR229C, strain SMI1, hits give low values 0.919 | locus YHR013C, strain ard1, hits give low values 1.02 | locus YHR027C, strain rpn1, hits give low values 0.991 | locus YHR030C, strain SLT2, hits give low values 0.958 and 0.924 | locus YHR079C, strain IRE1 (second series), hits give low values 0.939 | locus YHR079C, strain IRE1, hits give low values 0.956 | locus YHR094C, strain hxt1, hits give low values 0.96 | locus YHR129C, strain ARP1, hits give low values 0.971 | locus YHR142W, strain chs7, hits give low values 0.976 | locus YHR200W, strain rpn10, hits give low values 0.933 | locus YIL066C, strain RNR3, hits give low values 0.929 | locus YIL073C, strain SPO22, hits give low values 0.92 | locus YIL125W, strain kgd1, hits give low values 0.942 | locus YIR030C, strain dcg1, hits give low values 0.929 | locus YJL092W, strain hpr5, hits give low values 0.992 | locus YJL095W, strain BCK1 (second series), hits give low values 0.99 | locus YJL095W, strain BCK1, hits give low values 0.922 and 0.939 | locus YJL115W, strain asf1, hits give low values 1.01 | locus YJL129C, strain trk1, hits give low values 0.97 | locus YJL134W, strain LCB3, hits give low values 0.958 | locus YJL154C, strain vps35, hits give low values 0.992 | locus YJL164C, strain tpk1, hits give low values 0.992 | locus YJL166W, strain qcr8, hits give low values 0.989 | locus YJL168C, strain set2, hits give low values 0.957 | locus YJL187C, strain SWE1 (second series), hits give low values 0.959 | locus YJL187C, strain SWE1, hits give low values 0.992 | locus YJR043C, strain POL32, hits give low values 0.917 | locus YJR066W, strain TOR1, hits give low values 0.926
